Growth inhibition data for 38 molecules are collected here from the supplement of paper PMC9897528.

A number with no mark means an inactive call.
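Note: conidia screened in RPMI 1640 medium under 5% CO2, growth read by spectrophotometer, medium with 0.5% DMSO serving as the untreated reference.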

The test deals with Scedosporium aurantiacum CBS 136046. Briefly: growth inhibition relative to DMSO control (OD600); higher = more antifungal activity, active = 80 or more; extreme values may be limits of the assay. The conditions noted are these: 5 µM; 72 h; 37 °C.
For `Nc1nc(N)c2c(Sc3ccccc3)cccc2n1`, the growth inhibition was 18%.
Regarding `O=C(NN1C(=O)[C@@H]2[C@@H]3C=C[C@@H]([C@H]4C[C@@H]34)[C@@H]2C1=O)c1ccc(C(F)(F)F)cc1`, the growth inhibition was 6.47%.
For the molecule `Clc1ccc(COC(Cn2ccnc2)c2ccc(Cl)cc2Cl)c(Cl)c1` (stereo not drawn), the growth inhibition is 80.6% (active).
Regarding `N[C@@H]1CN(c2c(F)cc3c(=O)c(C(=O)O)cn([C@@H]4C[C@@H]4F)c3c2Cl)CC12CC2`, the growth inhibition was 7.35%.
To `CSc1ccc2c(c1)C(N1CCN(C)CC1)Cc1ccccc1S2` (stereo not drawn) belongs 46.7%; to `CCOc1ccc(C(=O)NCCc2ccccc2)cc1`, 33.4%.
To `O=C(/C(=C/c1ccc(Cl)cc1Cl)n1ccnc1)c1ccc(Cl)cc1` belongs 59.4%; to `CN1CCN(Cc2ccc(-c3cnc4[nH]cc(-c5ccc6[nH]ccc6c5)c4c3)cc2)CC1`, 54.5%.
To `COc1ccc(OCc2ccc(COc3c(Cl)cccc3Cl)cc2)c(Cl)c1` belongs 21.7%.
Consider `O=C(CSc1nnc(Br)n1-c1ccc(C2CC2)c2ccccc12)Nc1ccc(C(=O)O)cc1Cl`, for which the growth inhibition was 18.4%.
In the case of `CC[C@H](CO)Nc1nc(NCc2ccccc2)c2ncn(C(C)C)c2n1`, the growth inhibition is 10%.
As for `CCc1nc2ccccn2c1C(=O)NCc1ccccc1`, the growth inhibition is 13%.
For `COc1ccc(C[C@@H](C)[C@@H](C)Cc2ccc(OC)c(OC)c2)cc1OC` the value was 8.67%; for `CCOC(=O)N1CCN(c2ccc(Cl)cc2)CC1`, 10.6%; for `CCCCN1C[C@H](O)[C@@H](O)[C@H](O)[C@H]1CO`, 3.51%.
For `COc1cc(C2C3=C(CC(C)(C)CC3=O)Nc3ccccc3N2C(C)=O)ccc1OCc1ccccc1` (stereo not drawn) the value was 0.481%.
For `N#CCN1C(=O)COc2cc(F)c(N3C(=O)c4ccccc4C3=O)cc21` the value was 0%.
Turning to `CC1CN(c2ncnc3c2c(-c2ccccc2)cn3-c2ccc(F)cc2)CC(C)O1` (stereo not drawn), the growth inhibition was 20.4%.
To `Cc1cc(NS(=O)(=O)c2ccc(-c3ccc(F)cc3F)cc2)no1` belongs 11.5%; to `CCOc1ccc(/C=N/NC(=O)C2CC2c2ccc(C(C)(C)C)cc2)cc1OCC` (stereo not drawn), 18.4%.
Regarding `CCN(CC)S(=O)(=O)c1ccc(Cl)c(C(=O)Nc2sc3c(c2C#N)CCCC3)c1`, the growth inhibition is 25.7%.
To `O=C(NCc1ccc(F)cc1)c1c(O)c2ncccc2[nH]c1=O` belongs 2.42%.
For `CCn1cc(C(=O)O)c(=O)c2cc(F)c(N3CCNC(C)C3)c(F)c21` (stereo not drawn) the value was 4.34%.
To `C[C@@H](NC(=O)c1ccccc1-c1ccccc1)B(O)O` belongs 0.688%; to `N=C(N)c1ccc(COc2ccc(Cl)cc2)cc1`, 19.9%; to `c1cnc(NCc2ccc(CNc3ncccn3)cc2)nc1`, 10.1%.
`Nc1nnc(-c2ccc(Cl)cc2)s1`: the growth inhibition is 6.96%.
For `Cc1ccc(NC(=O)c2cc(Cl)ccc2O)cc1` the value was 4.62%; for `O=S(=O)(Nc1ccc(-n2cccc2)cc1)c1ccc(Cl)c(Cl)c1`, 41.8%; for `CCCCCCCCC(CP(=O)(O)C(C)N)C(=O)O` (stereo not drawn), 6.14%.
With `CCc1cc(Cc2cnc(N)nc2N)cc2c1N(C)CCC2C` (stereo not drawn), the growth inhibition was 16.8%.
For `CSC[C@H]1CN(Cc2c[nH]c3c(N)ncnc23)C[C@@H]1O` the value was 10.5%; for `CCCCCCCCCN1C[C@@H](O)[C@H](O)[C@@H](O)[C@@H]1CO`, 13.7%; for `Nc1cc(-c2nc3ccccc3[nH]2)n[nH]c1=O`, 1.56%.
For `Cc1cc(C2CCCCC2)n(O)c(=O)c1` the value was 18.5%.
To `OC1O[C@H](CSc2ccc(F)cc2)[C@@H](O)[C@H]1O` (stereo partly drawn) belongs 16.7%; to `N#Cc1c(F)c(Cl)c(NCc2ccccc2)c(C#N)c1F`, 38.1%; to `COc1cc2c(O)c3c(c(-c4ccc5c(c4)OCO5)c2cc1OC)C(=O)OC3`, 25%.
